For 12 molecules, growth results are on record in PubChem BioAssay (NCI).

Each structure is given as a SMILES string. Several values for one entry are separate records, joined by “and”; a condition that tells them apart may be missing. Identical values can stand only once. This is part of a sample that, as a whole, favours compounds with a hit. Of some 83,000 tested, about 20% had one in any assay.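 Percent growth is the endpoint: 0 to 100 indicates growth inhibition (40 means 60% inhibition), 0 means no net growth, and negative values indicate cell death.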 Activity calls are given as the source filed them. The calls were made as follows: active = growth percent below 10; inactive = the rest.

Among the test systems are NCI-H23 lung; NCI-H322M lung; HOP-62 NSCLC; NCI-H460 lung; HOP-92 NSCLC; NCI-H522 lung; A549/ATCC NSCLC; 786-0 renal; COLO 205 colon; NCI-H226 lung.
Holding throughout (experiment): NCI-60 one-dose screen, 48 h (100 = growth as untreated, 0 = no growth, -100 = all killed)
Common to all, as to conditions: 10 µM unless noted

In the case of `Cc1cc2ccccc2c2cc3ccccc3cc12`, the growth with NCI-H23 lung was 94.9% (inactive); in the test with NCI-H322M lung it was 85.9% (inactive); with HOP-62 NSCLC, 85.6% (inactive); in the test with NCI-H460 lung, 89.2% (inactive); in the test on HOP-92 NSCLC, 99% (inactive); in the test with NCI-H522 lung, 81% (inactive). Further, the growth with A549/ATCC NSCLC was 92.7% (inactive); with 786-0 renal, 110% (inactive); in the test on COLO 205 colon, 79.4% (inactive).
In the case of `C(#CCN1CCOCC1)CCCN1CCOCC1`, the growth in the test on NCI-H23 lung was 109% (inactive) and 105% (inactive); in the test with NCI-H226 lung, 100% (inactive) and 115% (inactive); with NCI-H322M lung, 119% (inactive) and 99% (inactive); in the test on HOP-62 NSCLC, 93.5% (inactive) and 99.9% (inactive); in the test with NCI-H460 lung it was 114% (inactive) and 111% (inactive); with NCI-H522 lung, 105% (inactive) and 95.4% (inactive). Besides, the growth with A549/ATCC NSCLC is 105% (inactive) and 100% (inactive); with 786-0 renal it was 110% (inactive) and 100% (inactive); with COLO 205 colon, 105% (inactive) and 104% (inactive).
As to `COC(=O)C(Cc1cn(C(C)=O)c2ccccc12)P(=O)(OC)OC` (stereo not given), the growth in the test with NCI-H23 lung was 98.5% (inactive); in the test on NCI-H322M lung, 101% (inactive); in the test on HOP-62 NSCLC it was 93.3% (inactive); in the test on NCI-H460 lung it was 98.1% (inactive); in the test on HOP-92 NSCLC, 98.8% (inactive); in the test on NCI-H522 lung it was 103% (inactive). For the same molecule, the figures for the growth with A549/ATCC NSCLC and in the test with 786-0 renal were 106% (inactive) and 105% (inactive), respectively.
Turning to `COC1C(OC(N)=O)C(O)C(Oc2ccc3c(O)c(NC(=O)c4ccc(O)c(CC=C(C)C)c4)c(=O)oc3c2C)OC1(C)C` (stereo not given), the growth in the test with NCI-H23 lung was 104% (inactive) and 93.7% (inactive); with NCI-H322M lung, 105% (inactive) and 102% (inactive); in the test on HOP-62 NSCLC it was 101% (inactive) and 98.5% (inactive); in the test with NCI-H460 lung, 116% (inactive) and 94.9% (inactive); with HOP-92 NSCLC, 78.6% (inactive); in the test on NCI-H522 lung, 44.3% (inactive) and 131% (inactive). Moreover, the growth was 105% (inactive) and 103% (inactive) in the test with A549/ATCC NSCLC; 94.2% (inactive) and 101% (inactive) in the test on 786-0 renal.
Consider `CCOCCC(=O)O`, for which the growth in the test with NCI-H23 lung was 110% (inactive); with NCI-H322M lung, 113% (inactive); in the test on HOP-62 NSCLC, 115% (inactive); in the test on NCI-H460 lung, 102% (inactive); in the test with HOP-92 NSCLC, 80.5% (inactive); with NCI-H522 lung, 102% (inactive). For the same molecule, the growth in the test on A549/ATCC NSCLC is 115% (inactive); in the test with 786-0 renal, 103% (inactive); in the test with COLO 205 colon it was 110% (inactive).
Turning to `COc1ccc2oc3c(ccc[n+]3C)c(=O)c2c1`, the growth in the test on NCI-H23 lung was 105% (inactive); in the test on NCI-H322M lung it was 105% (inactive); in the test on HOP-62 NSCLC it was 80.5% (inactive); in the test on NCI-H460 lung, 108% (inactive); in the test with HOP-92 NSCLC, 94.7% (inactive); in the test with NCI-H522 lung it was 82.7% (inactive). Moreover, the growth in the test on A549/ATCC NSCLC is 84% (inactive); in the test with 786-0 renal it was 105% (inactive); in the test on COLO 205 colon it was 98.6% (inactive).
Turning to `O=[N+]([O-])c1ccc(NC(c2ccccc2)c2ccc3cccnc3c2O)cc1` (stereo not given), the growth is 32% (inactive) in the test with NCI-H23 lung; 29.8% (inactive) in the test on NCI-H322M lung; 26.5% (inactive) in the test with HOP-62 NSCLC; -16% (active) in the test on NCI-H460 lung; 62.5% (inactive) with HOP-92 NSCLC; 17.9% (inactive) in the test on NCI-H522 lung. Also, the growth was 13.8% (inactive) with A549/ATCC NSCLC, 18.3% (inactive) in the test with 786-0 renal and 30.3% (inactive) in the test on COLO 205 colon.
Regarding `CC(=O)Oc1ccc(C(c2ccc(OC(C)=O)cc2)c2ccccn2)cc1`, the growth in the test with NCI-H23 lung is 59.7% (inactive) and 57% (inactive); in the test with NCI-H322M lung, 30.6% (inactive) and 64.6% (inactive); in the test on HOP-62 NSCLC it was 87.9% (inactive) and 109% (inactive); with NCI-H460 lung, 105% (inactive) and 101% (inactive); in the test with HOP-92 NSCLC, 66.1% (inactive) and 34.1% (inactive); with NCI-H522 lung it was 91.4% (inactive) and 72.6% (inactive). Besides, the growth was 87% (inactive) and 13.8% (inactive) in the test on A549/ATCC NSCLC; 101% (inactive) with 786-0 renal; 24% (inactive) and 17.9% (inactive) in the test with COLO 205 colon.
As to `CC(=O)Oc1cc(C(C)C)c(OCCN(C)C)cc1C`, the growth in the test with NCI-H23 lung was 99.8% (inactive) and 105% (inactive); in the test on NCI-H322M lung, 102% (inactive) and 105% (inactive); with HOP-62 NSCLC it was 110% (inactive) and 97.1% (inactive); in the test with NCI-H460 lung it was 115% (inactive) and 103% (inactive); in the test on NCI-H522 lung it was 112% (inactive) and 115% (inactive); in the test with A549/ATCC NSCLC it was -83.3% (active) and 99.8% (inactive). For the same molecule, the growth was 99.6% (inactive) and 104% (inactive) with 786-0 renal; 114% (inactive) and 108% (inactive) in the test with COLO 205 colon.
Turning to `O=C(OCc1ccccc1)c1ccccc1`, the growth with NCI-H23 lung is 107% (inactive) and 90.2% (inactive); with NCI-H226 lung it was 97.9% (inactive) and 93.9% (inactive); with NCI-H322M lung, 115% (inactive) and 106% (inactive); with HOP-62 NSCLC it was 94.9% (inactive) and 90.5% (inactive); in the test with NCI-H460 lung, 109% (inactive) and 108% (inactive); in the test on NCI-H522 lung, 111% (inactive) and 79.6% (inactive). In addition, the growth is 95.3% (inactive) and 86.6% (inactive) in the test with A549/ATCC NSCLC; 95.1% (inactive) and 96.5% (inactive) with 786-0 renal; 101% (inactive) in the test on COLO 205 colon.
As to `CC(=O)Nc1cscc1NC(C)=O`, the growth with NCI-H23 lung was 103% (inactive); in the test on NCI-H322M lung, 80.1% (inactive); with HOP-62 NSCLC, 98.2% (inactive); in the test on NCI-H460 lung, 101% (inactive); with HOP-92 NSCLC, 112% (inactive); in the test with NCI-H522 lung, 91.3% (inactive). For the same molecule, the growth is 104% (inactive) with A549/ATCC NSCLC, 101% (inactive) in the test with 786-0 renal and 100% (inactive) in the test with COLO 205 colon.
Consider `Cc1ccc(N)cc1S(=O)(=O)O`, for which the growth with NCI-H23 lung is 109% (inactive) and 107% (inactive); with NCI-H322M lung, 125% (inactive) and 113% (inactive); with HOP-62 NSCLC it was 104% (inactive) and 112% (inactive); in the test on NCI-H460 lung, 109% (inactive) and 107% (inactive); in the test on HOP-92 NSCLC, 93.1% (inactive); with NCI-H522 lung, 127% (inactive). The growth in the test on A549/ATCC NSCLC is 108% (inactive) and 102% (inactive); with 786-0 renal, 107% (inactive) and 98.5% (inactive); in the test with COLO 205 colon it was 109% (inactive) and 111% (inactive).
